Compounds with a hit are over-represented: about 3% of the library has one in this group of screens.
p53null 39C kill = qHTS Screen for Compounds that Selectively Target Cancer Cells with p53 Mutations: Cytotoxicity of p53 Null Cells at the Nonpermissive Temperature; H1299 p53-null (neo) cells, 39C, ATPlite viability, 24 h; Potency, µM (series often up to 46.1 µM), inactives show at the highest dose activity, negative = cell killing, most hits filed as cytotoxic; hit rate 0.97% among 55,000;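 note: potency is the fitted concentration of half-maximal effect; 0% = DMSO only and -100% = full killing by 100 µM tamoxifen; nearly all actives have a fitted effect of over 50% in size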
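Concentration-response (up to 46 uM) was run for 24 h at the nonpermissive 39C on H1299-p53A138V or H1299-neo cells. ATP content was measured with ATPlite luminescence. AC50 values were Hill-modeled after normalizing between DMSO and 100 uM tamoxifen killing.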
S16 F2sN tox = Cell viability qHTS assay in S16 Pmp22-F2sN cells; Potency, µM (series often up to 57.5 µM), for inactives: top-dose activity change, negative = cytotoxicity, hits mostly cytotoxic; hit rate 0.48% among 43,000; S16 Pmp22-F2sN Schwann cells viability, CellTiter-Glo, 24 h; note: potency is the fitted concentration of half-maximal effect; % is set by controls: 0 for no effect and ±100 for the full control effect; nearly all actives have a fitted effect of over 65% in size
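S16 Pmp22-F2sN Schwann cells (500-1,000/well) in phenol-red-free DMEM with 10% FBS received 23 nL compound by pin tool for 24 h at 37 °C. Viability was then read as CellTiter-Glo luminescence after 15 min at room temperature.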
mTORC1 inh = Acumen qHTS Assay for Inhibitors of the mTORC1 Signaling Pathway in MEF (Tsc2-/-, p53-/-) Cells: Sytravon. Tsc2-/- p53-/- MEF, phospho-rpS6 immunofluorescence/PI, 24 h. Potency, µM (highest dose often 38.3 µM), for inactives: at the highest dose activity change, negative = inhibition, actives largely listed as inhibitors. hit rate 0.78% among 44,000;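 note: potency is the fitted concentration of half-maximal effect; plate controls were DMSO for no effect and rapamycin for full effect; nearly all actives have a fitted effect of over 50% in size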
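Tsc2-/-, p53-/- MEFs (empty-vector stable line) in DMEM + 10% FBS were treated with compounds 24 h at 37 degree Celsius, fixed, and immunostained for phospho-rpS6 (Alexa-488) with propidium iodide counterstain. Laser-scanning cytometry gave % positive cells, normalized against 7.5 nM rapamycin and DMSO.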
p53null 32C kill = qHTS Screen for Compounds that Selectively Target Cancer Cells with p53 Mutations: Cytotoxicity of p53 Null Cells at the Permissive Temperature. AID 903, 2007. hit rate 0.62% among 55,000. Potency, µM (series often up to 46.1 µM), for inactives: top-dose activity change, negative = cytotoxicity, most hits filed as cytotoxic. H1299-neo p53 null cells, ATP luminescence, 24 h, 32C;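 note: potency is the fitted concentration of half-maximal effect; 0% = DMSO only and -100% = full killing by 100 µM tamoxifen; nearly all actives have a fitted effect of over 55% in size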
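Luminescent ATP readout gave cell viability of p53-null H1299-neo cells after a 24 h compound exposure at the permissive 32C. Titrations ran up to 46 uM, and AC50s were fitted with the standard Hill equation.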
PMP22 txn prim = Cell-based coincidence reporter assay to measure PMP22 gene transcription in S16 Pmp22-F2sN cells - Primary screen; hit rate 2% among 43,000; S16 Pmp22-F2sN Schwann cells (luciferase reporters placed in the Pmp22 gene), FLuc/NLuc coincidence luminescence, 24 h; Potency, µM (top dose mostly 57.5 µM), inactives show at the highest dose activity change, negative = inhibition, hits mostly inhibitors; AID 1508649, 2021; active = clear falling dose curves in both reporters; inconclusive = both reporters move, but less clearly or upward; inactive = either reporter flat; the % is the NLuc reporter signal; note: potency is the fitted concentration of half-maximal effect; % is set by controls: 0 for no effect and ±100 for the full control effect
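Reporter cells (S16 Pmp22-F2sN, 500–1,000 per well) exposed to compounds for 24 h, 37C, 5% CO2; lysis with FLuc read after 10 min, then Stop&Glo and NLuc read after 10 min.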
SKOV3 invasion = Primary qHTS assay for Inhibitors of ovarian cancer metastasis using an organotypic tumor microenvironment (TME) model. SKOV3ip1-GFP adhesion/invasion on 3D omental model, fluorescence. Potency, µM (series often up to 45.8 µM), inactives show at the top dose activity change, negative = inhibition, hits mostly inhibitors. hit rate 0.1% among 46,000. AID 1963576, 2024;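 note: potency is the fitted concentration of half-maximal effect; plate controls were DMSO wells for no effect and tomatine positive control wells for full effect; nearly all actives have a fitted effect of over 65% in size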
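qHTS, 4-pt dose (0.36-46 umol/L); SKOV3ip1-GFP, 1,200 cells/well, no FBS; primary omental fibroblast/mesothelial co-culture 48 h pre-grown; 2 h RT + 16 h 37 C; PBS wash, 4% PFA; GFP count 488/509 nm.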
NLuc saturating = Biochemical NLuc saturation counterscreen for small molecule modulators of PMP22 gene expression - Nano-Glo assay | Secreted NLuc enzyme (filtered S16 cell medium), Nano-Glo luminescence | shares compounds with PMP22 txn prim | AID 1508638, 2021 | hit rate 4% among 690 | Potency, µM (highest dose often 57.5 µM), for the others: top-dose activity change, negative = inhibition, usual class: inhibitors; note: potency is the fitted concentration of half-maximal effect; % is set by controls: 0 for no effect and ±100 for the full control effect
NLuc Km ctr = Biochemical coelenterazine-based NLuc counterscreen for small molecule modulators of PMP22 gene expression - Km assay; shares compounds with PMP22 txn prim; hit rate 5% among 690; Potency, µM (top dose mostly 57.5 µM), for the others: at the highest dose activity change, negative = inhibition, usual class: inhibitors; secreted NLuc enzyme, coelenterazine luminescence, Km conditions; AID 1508639, 2021; note: potency is the fitted concentration of half-maximal effect; % is set by controls: 0 for no effect and ±100 for the full control effect
FLuc ctr PMP22 = Biochemical FLuc counterscreen for small molecule modulators of PMP22 gene expression; shares compounds with PMP22 txn prim; purified P. pyralis FLuc, luminescence, 10 min; Potency, µM (doses to about 57.5 µM), without a hit: top-dose activity, negative = inhibition, usual class: inhibitors; 690 tested, under 10 active; AID 1508640, 2021; note: % of control where 0% means no effect
Target sequence (P08659 whole entry, looked up): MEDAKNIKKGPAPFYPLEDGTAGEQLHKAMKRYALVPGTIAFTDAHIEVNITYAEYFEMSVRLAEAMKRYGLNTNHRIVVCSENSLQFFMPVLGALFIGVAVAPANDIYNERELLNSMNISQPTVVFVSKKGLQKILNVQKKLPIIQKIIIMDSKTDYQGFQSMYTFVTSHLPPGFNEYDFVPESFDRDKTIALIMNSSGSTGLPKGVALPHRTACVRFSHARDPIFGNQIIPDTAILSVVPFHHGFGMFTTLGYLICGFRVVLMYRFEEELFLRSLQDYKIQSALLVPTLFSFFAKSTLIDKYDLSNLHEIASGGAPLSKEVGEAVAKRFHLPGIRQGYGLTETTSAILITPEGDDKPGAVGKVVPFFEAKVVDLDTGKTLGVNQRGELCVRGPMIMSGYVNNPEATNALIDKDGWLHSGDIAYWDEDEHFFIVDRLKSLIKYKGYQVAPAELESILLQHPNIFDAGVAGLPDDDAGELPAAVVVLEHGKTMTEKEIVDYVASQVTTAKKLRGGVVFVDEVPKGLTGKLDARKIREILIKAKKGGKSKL
S16 viab conf = Cell viability qHTS assay in S16 Pmp22-F2sN cells - Confirmatory screen. shares compounds with PMP22 txn prim. S16 Schwann cells viability, CellTiter-Glo ATP luminescence, 24 h. Potency, µM (doses to about 57.5 µM), for inactives: at the top dose activity change, negative = viability loss, hits mostly cytotoxic. hit rate 7% among 690. AID 1508641, 2021; note: potency is the fitted concentration of half-maximal effect; % is set by controls: 0 for no effect and ±100 for the full control effect
PMP22 txn conf = Cell-based coincidence reporter assay to measure PMP22 gene transcription in S16 Pmp22-F2sN cells - Confirmatory screen; shares compounds with PMP22 txn prim; S16 Schwann cells Pmp22-F2sN, dual luciferase, 24 h; Potency, µM (top dose mostly 57.5 µM), for inactives: at the highest dose activity change, negative = inhibition, most hits filed as inhibitors; hit rate 22% among 690; active = clear falling dose curves in both reporters; inconclusive = both reporters move, but less clearly or upward; inactive = either reporter flat; the % is the FLuc reporter signal; note: potency is the fitted concentration of half-maximal effect
PMP22 prot conf = Cell-based HiBiT reporter assay to measure PMP22 protein expression in S16 Pmp22-HiBiT cells - Confirmatory screen; shares compounds with PMP22 txn prim; S16 Schwann cells Pmp22-HiBiT, luminescence, 48 h; Potency, µM (top dose mostly 27.9 µM), for the others: at the top dose activity change, negative = inhibition, hits mostly inhibitors; 95 tested, under 10 active; AID 1508647, 2021
Target sequence (P25094 whole entry, looked up): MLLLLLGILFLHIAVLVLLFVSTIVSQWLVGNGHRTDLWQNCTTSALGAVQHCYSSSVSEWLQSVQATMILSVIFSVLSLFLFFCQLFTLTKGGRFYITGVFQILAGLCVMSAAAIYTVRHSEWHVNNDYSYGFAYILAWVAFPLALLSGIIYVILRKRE
Numbers without * were called inactive; i = inactive; ? = inconclusive; . = no result given. Unless noted, calls come from the whole dose curve; as a rule, active = well fitted curve in the direction sought with a large enough effect; inconclusive = small, poorly fitted or top-dose-only effect, or another doubt; inactive = no such curve, though single readings can be large; an effect the other way counts as inactive or inconclusive.

SMILES	p53null 39C kill	S16 F2sN tox	mTORC1 inh	p53null 32C kill	PMP22 txn prim	SKOV3 invasion	NLuc saturating	NLuc Km ctr	FLuc ctr PMP22	S16 viab conf	PMP22 txn conf	others
Cc1oc(-c2ccccc2Cl)nc1CN1C(=O)CN=C(c2ccccc2)c2cc(Cl)ccc21	-8.7%	?	-8.2%	10.9%	?	1.0%	.	.	.	.	.
CC(C)N[C@@H]1CCn2c(=O)[nH]c3cccc(c32)[C@@H]1O	.	.	.	.	.	5.0%	.	.	.	.	.
CCOc1ccc(/C=C/c2nc(C#N)c(NCc3ccccc3)o2)cc1	?	-19.4%	?	-14.6%	?	i	-2.4%	-1.2%	-2.8%	11.0%	-18.4%
C[C@H]([C@H](O)CCC(C)(C)O)[C@H]1CC[C@@]2(O)C3=CC(=O)[C@@H]4C[C@@H](O)[C@@H](O)C[C@]4(C)[C@@H]3CC[C@]12C	.	.	.	.	.	-8.6%	.	.	.	.	.
CCN(CC)C(=O)c1ccc(C2=CC3(CCNCC3)Oc3cccc(O)c32)cc1	.	.	.	.	.	-7.2%	.	.	.	.	.
Cc1ccc(NC(=O)N(Cc2ccc3c(c2)OCO3)C2CCN(Cc3ccccc3)CC2)cc1C	-23.8%	?	?	-5.2%	14.1µM*	?	-11.7%	?	-1.7%	?	?
C=C[C@@H]1CN2CCC1C[C@H]2[C@H](O)c1ccnc2ccccc12 (stereo partly specified)	.	.	.	.	.	7.8%	.	.	.	.	.
COc1cccc(-n2c(SCC(=O)c3ccc(Cl)cc3)nc3c([nH]c4ccccc43)c2=O)c1	18.5%	?	-5.5%	?	10µM*	4.2%	0.6%	3.9%	-5.8%	?	10.9µM*	PMP22 prot conf=-16.0%
O=C(OCc1cc(=O)n2nc(C3CC3)sc2n1)c1ccc(NC(=O)c2ccccc2Cl)cc1	-10.0%	6.1%	5.2%	?	?	-2.7%	.	.	.	.	.
Cc1oc(-c2cccc(Cl)c2)nc1CN1CCC(C(=O)NCCCN2CCN(c3cccc(Cl)c3)CC2)CC1	?	?	0.1%	-5.0%	11.9µM*	0.6%	?	?	3.6%	27.3µM*	?
CN1CCN(c2oc(-c3ccc(COc4ccccc4)o3)nc2C#N)CC1	-16.8%	0.0%	-13.6%	-11.6%	35.4%	-21.0%	.	.	.	.	.
CC=C(C)C(=O)N[C@@H](c1ccccc1)[C@@H](O)C(=O)O[C@H]1C[C@@]2(O)[C@@H](OC(=O)c3ccccc3)[C@@H]3[C@]4(OC(C)=O)CO[C@@H]4C[C@H](O)[C@@]3(C)C(=O)[C@H](OC(C)=O)C(=C1C)C2(C)C	.	.	.	.	.	-6.2%	.	.	.	.	.
CCCOC(=O)c1c(C)oc2c1cc(NS(=O)(=O)c1ccc(OCC)cc1)c1ccccc12	?	1.4%	?	-3.8%	8.91µM*	i	-5.7%	2.7%	-7.2%	11.6%	?
Cc1ccc(CNC(=O)c2ccc(Nc3nc4ccccc4n4nnnc34)cc2)cc1	-7.0%	?	?	2.9%	8µM*	1.4%	-4.9%	-1.0%	-15.4%	?	9.93µM*	PMP22 prot conf=?
Cc1nn2c(=O)cc(COC(=O)c3ccccc3NC(=O)c3cccs3)nc2s1	?	-8.3%	0.0%	-1.8%	7.13µM*	11.0%	-4.3%	2.2%	-2.8%	9.3%	31.7%

Screening data from PubChem BioAssay.
